Inhibition data for 60 molecules are collected here from PubChem BioAssay AID2521 (Sanford-Burnham Center for Chemical Genomics, 2010).

The whole screen tested about 330,000 compounds, of which about 1,100 (0.33%) were called active. The sample holds actives, similar compounds and a random draw of the others, so the mix is not that of the screen.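 How the source made its calls: active means inhibition above about 40% at 20 µM (limit read from the data); inactive means the rest.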

Chain of Apelin receptor (Homo sapiens) (P35414 whole entry, looked up): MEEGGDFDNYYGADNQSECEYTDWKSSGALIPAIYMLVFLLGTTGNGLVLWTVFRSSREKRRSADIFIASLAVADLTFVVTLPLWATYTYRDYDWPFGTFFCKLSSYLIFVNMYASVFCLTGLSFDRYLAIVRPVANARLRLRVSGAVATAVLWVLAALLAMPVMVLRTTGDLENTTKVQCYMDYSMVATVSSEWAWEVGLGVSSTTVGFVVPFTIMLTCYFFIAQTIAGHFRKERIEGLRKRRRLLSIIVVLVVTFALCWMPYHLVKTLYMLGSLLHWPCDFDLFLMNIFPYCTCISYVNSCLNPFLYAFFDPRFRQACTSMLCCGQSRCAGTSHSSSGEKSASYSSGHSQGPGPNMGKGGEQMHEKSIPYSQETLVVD

The experiment concerns the target Apelin receptor (Homo sapiens) (UniProt P35414). Kind of experiment: blockade of apelin-induced APJ beta-arrestin recruitment – CHO-K1 cells, beta-arrestin complementation, luminescence, primary screen (AID 2521).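 Further: cells challenged with 10 nM apelin-13 agonist together with compound; plate controls were apelin-13 plus DMSO wells for no effect and DMSO wells lacking apelin-13 for full effect.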 The note with it: at 20 µM, active compounds read high. (Recruitment of arrestin is a read-out of receptor activation apart from second messengers.)
Consider `COc1cccc(NC(=O)C/C(C)=N/NC(=O)C2CCCCC2)c1`, for which the inhibition was -8.71% (inactive). Turning to `CCOc1ccc(NS(=O)(=O)c2ccc(Cl)c(C(=O)N(C)Cc3cccnc3)c2)cc1`, the inhibition is 6.06% (inactive). Under `O=[N+]([O-])c1ccccc1S(=O)(=O)Nc1cccc2cccnc12` stands 53.5% (active); under `c1ccc(Cc2nn3c(Cn4cnc5ccccc54)nnc3s2)cc1`, 7.67% (inactive); under `CNC(=O)Nc1cc(C(C)(C)C)no1`, 8.23% (inactive). As for `COc1ccccc1OC(C)C(=O)Nc1ccc(S(=O)(=O)Nc2nccs2)cc1` (stereo not given), the figure is 5.98% (inactive). As for `CSc1cc(C)n(-c2ccccc2C)c(=S)c1C(C)=O`, the inhibition is 7.52% (inactive). Under `COc1cc2c(cc1OC)C(C)N(S(=O)(=O)c1cnc(Cl)c(Cl)c1)CC2` (stereo not given) stands -23.5% (inactive); under `CN1C=CC=C/C1=C1\SC(=S)N(Cc2ccccc2)C1=O`, 3.59% (inactive). Consider `Brc1cc(Br)c(Oc2cc(Br)c(Br)cc2Br)cc1Br`, for which the inhibition was 11.9% (inactive). As for `Cc1ccc(-n2c(C)cc(C(=O)CSc3nnc4ccccn34)c2C)cc1`, the figure is -19.2% (inactive); as for `Cn1c(=O)c2c(-c3cccc(Br)c3)c(C#N)c(N)nc2n(C)c1=O`, -4.62% (inactive). For the molecule `O=C(c1ccccc1F)N(Cc1ccccc1)Cc1ccccc1`, the inhibition is -6.53% (inactive). In the case of `CC(Oc1ccccc1F)C(=O)NN` (stereo not given), the inhibition was -7.83% (inactive). On to `CCOC(=O)N/N=C/c1cccnc1`, for which the inhibition is 11.3% (inactive). Consider `O=C1Nc2ccc([N+](=O)[O-])cc2C1=Nc1cccc(CO)c1`, for which the inhibition was 66% (active). As for `COc1cc2ccccc2cc1C(=O)Nc1nc(C)c(C(C)=O)s1`, the figure is 1.17% (inactive); as for `COc1ccc(NC(C)=O)cc1NC(=O)CN1CCN(C2c3ccccc3-c3ccccc32)CC1`, -6.9% (inactive). As for `CCOC(=O)CN1C(=O)C(=O)c2cc(C)ccc21`, the figure is -0.658% (inactive); as for `CCCn1nc2cc(C(=O)NCc3ccccc3)ccc2c1OCC`, -8.45% (inactive). Under `CC(C)(C)OC(=O)C[C@@H]1C/C=C\C[C@@H](CC(=O)NCCO)C(=O)N[C@H](Cc2c[nH]c3ccccc23)COC1=O` stands 0.599% (inactive). Regarding `CC(C)(C)c1cc(C(=O)NN)n(Cc2ccc(Cl)cc2Cl)n1`, the inhibition was -15% (inactive).

`Cc1ccc(NC(=S)N(CCCN2CCCC2)Cc2cccn2Cc2ccc(Cl)cc2)cc1`: the inhibition is -11.3% (inactive). On to `COc1ccc(NC(=O)/C(Cl)=C(/Cl)S(=O)Cc2ccc(C)cc2)cn1` (stereo not given), for which the inhibition is 89.8% (active). Under `COc1ccc(S(=O)(=O)N2CCOCC2)c(C)c1C` stands 3% (inactive); under `CN1CCN(/N=C2/C(=O)Nc3ccc([N+](=O)[O-])cc32)CC1`, 2.6% (inactive). For the molecule `Cc1cc(C(=O)CC#N)c(C)n1-c1c(C)n(C)n(-c2ccccc2)c1=O`, the inhibition is 9.25% (inactive). On to `O=C(NNC(=S)NC1CC2CCC1C2)c1ccc(Cl)cc1` (stereo not given), for which the inhibition was -4.76% (inactive).

As to `CC(CN1CCOCC1)OC(=O)c1ccc(Cl)cc1Cl` (stereo not given), the inhibition is -5.38% (inactive). `COc1ccc(S(=O)(=O)n2cnc3ccccc32)c(C)c1`: the inhibition was 2.56% (inactive).

`O=C(NCCS(=O)(=O)NCc1ccc(Cl)cc1)c1ccccc1`: the inhibition was -4.12% (inactive).

With `COc1ccc(C(=O)NCC(=O)N/N=C/c2ccc([N+](=O)[O-])o2)cc1OC`, the inhibition is -1.61% (inactive).

On to `CCN(CC)CCCSc1nc2ccccc2s1`, for which the inhibition is 5.23% (inactive). For the molecule `CC(=O)C1=C(O)C(=O)N(c2ccc(Br)cc2)C1c1ccc([N+](=O)[O-])cc1` (stereo not given), the inhibition is 18.2% (inactive). Consider `S=C(NNC(=S)NC1CC2C=CC1C2)NC1CC2C=CC1C2` (stereo not given), for which the inhibition was 9.22% (inactive). Under `COC(=O)c1cc(NC(=O)CN2CCC(C(N)=O)(N3CCCCC3)CC2)cc(C(=O)OC)c1` stands 12.5% (inactive); under `CCc1ccc2c(c1)C1(NN=C(c3ccccc3)S1)C(=O)N2` (stereo not given), 43.3% (active); under `O=C(CCc1nc2ccccc2c(=O)[nH]1)OCC(=O)c1cccc(Cl)c1`, 46% (active).

Consider `CC(C)C(=O)N1CCC2(CC1)Oc1ccc(F)cc1C(=O)C21CC(c2ccccc2)=NO1` (stereo not given), for which the inhibition is -0.0582% (inactive). Take `O=C(NC1CCCCC1)C1CCC(CNS(=O)(=O)c2ccccc2)CC1` (stereo not given): the inhibition is -0.098% (inactive).

As for `Cc1ccc(OCCCC(=O)Nc2ccc(N3CCOCC3)cc2)cc1`, the inhibition was 11.8% (inactive). Under `CCN(CC(=O)Nc1ccc(OC)cc1)C(=O)CSCc1ccc(C)cc1` stands 12.9% (inactive); under `COC(=O)c1nc2n(n1)C(c1ccc([N+](=O)[O-])cc1)C(C(=O)Nc1ccc(Cl)cc1)=C(C)N2` (stereo not given), 2.59% (inactive); under `Cc1cc(C)n(-c2nc(O)cc(=O)[nH]2)n1`, 9% (inactive). Under `CCCOc1ccc(N2CC(C(=O)Nc3ccccn3)CC2=O)cc1` (stereo not given) stands -12.1% (inactive); under `COc1ccc(CS(=O)/C(Cl)=C(/Cl)C(=O)Nc2ccc(OC)nc2)cc1` (stereo not given), 67.6% (active). Consider `COCCn1c(SCC(=O)Nc2ccccc2F)nc2c(c1=O)SCC2`, for which the inhibition was 10.3% (inactive). For the molecule `CCCNc1ncnc2sc(C)c(C)c12`, the inhibition was 19.7% (inactive).

With `CN1/C(=c2/s/c(=C3/C(=O)N(c4ccccc4)NC3=Nc3ccccc3)n(C)c2=O)C(C)(C)c2ccccc21`, the inhibition was 40.6% (active). On to `Cc1cccc(-n2c(O)c(C=Nc3ccccc3N)c(=O)[nH]c2=O)c1`, for which the inhibition is 55.5% (active). As for `O=C(Nc1cc(=O)[nH]c2ncnn12)c1ccccc1Cl`, the figure is 2.3% (inactive); as for `COc1ccc(C(=O)NCC(=O)N/N=C/c2cccnc2)cc1`, 4.23% (inactive); as for `COc1cccc(C(=O)N/N=C(\C)c2cccc(NC(=O)c3ccc(F)cc3)c2)c1OC`, -21.2% (inactive). As for `Cc1nc2cc(NCc3cccs3)ccc2n1C`, the inhibition was 1.26% (inactive). As for `CCC1Nc2ncnc(N3CCN(c4ccccc4)CC3)c2N(Cc2ccc(Cl)cc2)C1=O` (stereo not given), the inhibition is 85.9% (active). As for `CCOC(=O)[C@H]1CCC[C@@H](NS(=O)(=O)c2ccc(NC(C)=O)cc2)C1`, the figure is 6.91% (inactive); as for `Cc1ccc(S(=O)(=O)N2CCN(CC(=O)N/N=C/c3cc([N+](=O)[O-])ccc3Cl)CC2)cc1`, -9.95% (inactive); as for `Cc1ccc(NC(=O)C2CC2c2ccccc2)cc1` (stereo not given), 0.756% (inactive). Regarding `CCc1ccc(CNC(=O)C2CCCN(c3nc4ccccc4o3)C2)cc1` (stereo not given), the inhibition was -5.94% (inactive). As for `Cc1cc(C(F)F)n2nc(C(=O)Nc3ccc(S(=O)(=O)NC45CC6CC(CC(C6)C4)C5)cc3)nc2n1`, the figure is 10.3% (inactive).

One may read the inhibition as the relative decrease from the control value, in per cent.
